# Data taken from PubChem BioAssay (NCI).
# Several values for one entry are separate records, joined by “and”; a condition that tells them apart may be missing. Equal values may be shown once. Compounds without any hit were thinned out: in the full panel of roughly 83,000, 20% have a hit.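 A percent growth of 40 corresponds to 60% growth inhibition; 0 means no net growth; -100 means all cells died. Active threshold: below 10.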 Unmarked numbers belong to inactive results. Activity calls are given as the source filed them.
# What was measured:
# Test in all cases: NCI-60 one-dose screen, 48 h (100 = growth as untreated, 0 = no growth, -100 = all killed)
# [1] = tested on: NCI-H322M lung; conditions: 10 µM
# [2] = tested on: HOP-62 NSCLC; conditions: 10 µM
# [3] = tested on: NCI-H460 lung; conditions: 10 µM
# [4] = tested on: NCI-H522 lung; conditions: 10 µM
# [5] = tested on: A549/ATCC NSCLC; conditions: 10 µM
# [6] = tested on: DU-145 prostate; conditions: 10 µM
# [7] = tested on: SF-268 CNS; conditions: 10 µM
# [8] = tested on: SF-295 CNS; conditions: 10 µM
# [9] = tested on: SF-539 CNS; conditions: 10 µM
# [10] = tested on: M14 melanoma; conditions: 10 µM
# [11] = tested on: HCT-15 colon; conditions: 10 µM
# [12] = tested on: HT29 colon; conditions: 10 µM
# [13] = tested on: SNB-75 CNS; conditions: 10 µM
# [14] = tested on: SNB-19 CNS; conditions: 10 µM
# [15] = tested on: U251 CNS; conditions: 10 µM
# [16] = tested on: PC-3 prostate; conditions: 10 µM
# [17] = tested on: UACC-62 melanoma; conditions: 10 µM
# [18] = tested on: SK-MEL-28 melanoma; conditions: 10 µM
# [19] = tested on: SK-MEL-2 melanoma; conditions: 10 µM
# [20] = tested on: HL-60(TB) leukemia; conditions: 10 µM unless noted
compound,measurement,setting,value
C[C@H]1[C@H](OC(=O)CCC(=O)N(CCCc2cn(-c3ccc(CN4CCOCC4)cc3)nn2)CCNc2ccnc3cc(Cl)ccc23)O[C@@H]2OC3(C)CC[C@H]4[C@H](C)CC[C@@H]1[C@@]24OO3,growth,[1],20.9%
same,growth,[2],56.4%
same,growth,[3],7.93% (active)
same,growth,[4],-22.3% (active)
same,growth,[5],36%
same,growth,[6],49.7%
same,growth,[7],50.1%
same,growth,[8],-2.37% (active)
same,growth,[9],-73% (active)
same,growth,[10],-66.3% (active)
same,growth,[11],8.55% (active)
same,growth,[12],-12.5% (active)
same,growth,[13],38.7%
same,growth,[14],50.9%
same,growth,[15],13.3%
same,growth,[16],29.2%
same,growth,[17],16.6%
same,growth,[18],-69.3% (active)
same,growth,[19],44.2%
same,growth,[20],-47% (active)
C#CCCCN(CCNc1ccnc2cc(Cl)ccc12)C(=O)CCC(=O)O[C@@H]1O[C@@H]2OC3(C)CC[C@H]4[C@H](C)CC[C@@H]([C@H]1C)[C@@]24OO3,growth,[1],65.1%
same,growth,[2],58.9%
same,growth,[3],40.6%
same,growth,[4],8.38% (active)
same,growth,[5],40.8%
same,growth,[6],59.1%
same,growth,[7],56.9%
same,growth,[8],33.8%
same,growth,[9],39.2%
same,growth,[10],37.7%
same,growth,[11],12.1%
same,growth,[12],4.95% (active)
same,growth,[13],67%
same,growth,[14],56.5%
same,growth,[15],45.7%
same,growth,[16],37%
same,growth,[17],31.4%
same,growth,[18],44.1%
same,growth,[19],43.9%
same,growth,[20],-26.3% (active)
COc1cc(OC)c(/C=C/C(=O)c2nc3ccccc3n2Cc2ccc(F)cc2)c(OC)c1,growth,[1],104%
same,growth,[2],58.9%
same,growth,[3],58.9%
same,growth,[4],79.6%
same,growth,[5],88.6%
same,growth,[6],92.1%
same,growth,[7],72.1%
same,growth,[8],75.7%
same,growth,[9],60.9%
same,growth,[10],103%
same,growth,[11],78.9%
same,growth,[12],90.2%
same,growth,[13],0.098% (active)
same,growth,[14],51.5%
same,growth,[15],101%
same,growth,[16],71%
same,growth,[17],62.5%
same,growth,[18],92.8%
same,growth,[19],104%
same,growth,[20],67.7%
CC[C@]12C=CCN3CC[C@@]4(c5ccc(OC)cc5N(C)[C@H]4[C@@](O)(C(=O)OC)[C@@H]1OC(=O)CCCC[P+](c1ccc(OC)cc1)(c1ccc(OC)cc1)c1ccc(OC)cc1)[C@@H]32,growth,[1],-89.6% (active)
same,growth,[2],-80.8% (active)
same,growth,[3],-87% (active)
same,growth,[4],-81.9% (active)
same,growth,[5],-83.7% (active)
same,growth,[6],-58.2% (active)
same,growth,[7],-38.1% (active)
same,growth,[8],-93.6% (active)
same,growth,[9],-97.4% (active)
same,growth,[10],-89.8% (active)
same,growth,[11],-5.69% (active)
same,growth,[12],-63.1% (active)
same,growth,[13],-95.4% (active)
same,growth,[14],-95.7% (active)
same,growth,[15],-95.9% (active)
same,growth,[16],-37.2% (active)
same,growth,[17],-95.2% (active)
same,growth,[18],-96.8% (active)
same,growth,[19],-91.4% (active)
same,growth,[20],-45.2% (active)
COC(=O)c1c(C(=O)OC)c2ccc3c4ccccc4ccc3n2c1C(=O)C(C)Br (centres undefined),growth,[20],39%
Cc1ccc(Nc2nnc(-c3c[nH]c4ccccc34)o2)c(C)c1,growth,[20],1.4% (active)
CC(=O)Nc1ccc(C(=O)NC(=S)Nc2ccc(S(N)(=O)=O)cc2)cc1,growth,[20],95.5%
COc1cc(/C=C/C(=O)c2cnn(-c3cc(=O)[nH]c4ccc(Br)cc34)c2C)cc(OC)c1OC,growth,[20],-19.6% (active)
Cn1cc(-c2cc(N)n3nc(-c4cn(C)c5ncccc45)cc3n2)c2cccnc21,growth,[20],39.2%
COc1ccc(CN2[C@H](C(=O)NCCCCCCC(=O)NO)Cc3c([nH]c4ccccc34)[C@H]2C2CC2)cc1,growth,[20],3.44% (active)
CN1CCc2c(sc3ncnc(N/N=C/c4ccc5ccccc5c4)c23)C1,growth,[20],-14.6% (active)
CCc1ccccc1NC(=O)N/C(N)=N/c1nc2ccccc2s1,growth,[20],-27.2% (active)
O=C(N/N=C/c1ccc(Br)o1)c1[nH]c2ccc(Br)cc2c1-c1ccccc1,growth,[20],-48.7% (active)
COc1cccc(COc2ccc(NC(=O)Nc3ccc(Cl)c(C(F)(F)F)c3)cc2)c1,growth,[20],17.8%
COc1ccsc1/C=N/NC(=O)c1[nH]c2ccc(Br)cc2c1-c1ccccc1,growth,[20],-33.3% (active)
COc1ccc2[nH]cc(/C=N/Nc3cccc(Cl)n3)c2c1,growth,[20],23.7%
Nc1nn2c(-c3cc4cc(Br)ccc4oc3=O)ccnc2c1N=Nc1ccccc1,growth,[20],92.7%
Cc1ccc(-c2cc(C(=O)N=Nc3c(O)[nH]c4ccc(Br)cc34)c3ccccc3n2)cc1,growth,[20],15.8%
C#CCOc1cc(N(CC)CC)ccc1C(C(=O)NC(C)(C)C)N(C(=O)C1CCc2cc(F)ccc2O1)c1ccc(F)cc1 (centres undefined),growth,[20],3.9% (active)
CN(C)c1nc(NCCNS(=O)(=O)c2ccc(C(=O)/C=C/c3ccc(Cl)cc3)cc2)nc(N2CCOCC2)n1,growth,[20],16.8%
O=C(c1ccc(O)cc1)C1[C@H](c2ccccc2Br)[C@@H](c2ccccc2)NC12C(=O)Nc1ccc(Br)cc12 (some centres undefined),growth,[20],33.6%
COc1ccc(S(=O)(=O)Nc2ccc(-c3ccc4c(c3)NC(=O)/C4=C\c3ccc[nH]3)cc2)cc1OC,growth,[20],76.8%
O/N=C(\CSc1nnc(-c2c[nH]c3ccccc23)n1-c1ccccc1)c1ccc(Cl)cc1,growth,[20],-25.9% (active)
COc1ccc(-c2nc(SCC(C)C)nc(NCCc3c[nH]c4ccccc34)c2C#N)cc1,growth,[20],63.2%
Nc1cccc(-n2c(COc3ccc(I)cc3)nc3ccccc32)c1,growth,[20],118% and 98%
COc1ccc2c(c1)C(Sc1ccc(F)cc1)c1c(nc(N)c(C#N)c1N)O2 (centres undefined),growth,[20],84.9%
O=C(CSc1nc2ccccc2c(=O)n1-c1ccc(Cl)cc1)Nc1ccc(-c2nc3ccc([N+](=O)[O-])cc3[nH]2)cc1,growth,[20],85.7%
CC(C)CN1C(=O)/C(=C\C(=O)c2cc3ccccc3oc2=O)c2ccccc21,growth,[20],96.1%
O=C(Cn1nc(-c2ccccc2)ccc1=O)NN1C(=O)c2ccccc2C1=O,growth,[20],101%
Cc1ccc(C(C(=O)NC2CCCCC2)N(Cc2ccccc2Cl)C(=O)c2ccc(CN3CCOCC3)o2)o1 (centres undefined),growth,[20],84.6%
C=CCn1c(SCC(=O)Nc2ccc(C(=O)/C=C/c3ccccc3)cc2)nnc1-c1c[nH]c2ccccc12,growth,[20],32.4%
COc1ccc2[nH]c(=O)c(CSc3ccccc3Nc3nccc(-c4ccc(C(F)(F)F)cc4)n3)cc2c1,growth,[20],1.94% (active)
COc1cc2c(cc1OC)CN(CCCCOc1cc(O)c3c(=O)cc(-c4ccccc4)oc3c1)CC2,growth,[20],7.79% (active)
CCCn1c(NC(=O)c2cccc(C(N)=O)c2)nc2ccc(CN3CCCCC3)cc21,growth,[20],72.9%
COc1ccc2[nH]c(O)c(N=Nc3nc(-c4ccc(Br)cc4)cs3)c2c1,growth,[20],73.5%
COc1ccc(N=Nc2c(N)nn3c(-c4ccc(OC)c(OC)c4)ccnc23)cc1,growth,[20],92%
Cc1cc(C(NC(=O)C2CC3(CC(Nc4cccc5c4C(=O)N(C4CCC(=O)NC4=O)C5=O)C3)C2)c2ccc3c(c2)OC(F)(F)O3)c(O)c2ncccc12 (centres undefined),growth,[20],-16.4% (active)
Oc1ccc(Cl)c(Nc2ncnc3c2cnn3CC(Cl)c2ccc(Br)cc2)c1 (centres undefined),growth,[20],80.5%
O=C1NC(=NC23CC4CC(CC(C4)C2)C3)N/C1=C\c1ccc2ncccc2n1,growth,[20],-19.1% (active)
COc1ccc(N=Nc2c(N)nn3c(-c4ccc([N+](=O)[O-])cc4)ccnc23)cc1,growth,[20],85.7%
Cc1ccc(/C=C/C(=O)c2ccc(NC(=O)CSc3nnc(-c4c[nH]c5ccccc45)n3-c3ccccc3)cc2)c(C)c1,growth,[20],79.6%
CCCSc1nc(NC2CC2)c(C#N)c(-c2ccc(OC)cc2)n1,growth,[20],81%
N/C(=N\c1nc2ccccc2s1)NC(=O)NCCCCCCO,growth,[20],45.8%
CC(C)(C)OC(=O)N1CCC2(CC1)Oc1ccccc1[C@H]1CC(c3ccc(Br)cc3)=NN12,growth,[20],64.1%
O=c1cc(-c2ccccc2)oc2cc(OCCCNCc3ccccc3)cc(O)c12,growth,[20],-46.3% (active)
O=C(N/C(=C1/OCCN1Cc1ccccc1)[P+](c1ccccc1)(c1ccccc1)c1ccccc1)c1ccccc1,growth,[20],-13.1% (active)
Cc1cccc2cc(-c3cc(-c4ccccc4)nc(=O)[nH]3)c(Cl)nc12,growth,[20],55.3%
Cc1sc2c(c1C)C(c1ccc(Cl)cc1)=N[C@@H](CC(=O)NCCCCCNC(=O)COc1ccc(C3CCC(=O)NC3=O)cc1)c1nnc(C)n1-2 (some centres undefined),growth,[20],-16.6% (active)
CCOC(=O)C1=C(N)N(c2ccccc2)C2=C(C(=O)CC(C)(C)C2)C1c1cccc(Cl)c1Cl (centres undefined),growth,[20],46.2%
S=C(Nc1ccccc1)Nc1ccc(OCc2nc3ccc(Cl)cc3[nH]2)cc1,growth,[20],85.2%
COc1ccc(CN2[C@@H](C(=O)NCc3ccc(C(=O)NO)cc3)Cc3c([nH]c4ccccc34)[C@@H]2C2CC2)cc1,growth,[20],-8.06% (active)
Cc1ccc2nc(SCc3ccccc3F)n(-c3ccccc3)c(=O)c2c1,growth,[20],104%
O=C1N/C(=N\c2nccs2)S/C1=C\c1ccc([N+](=O)[O-])cc1,growth,[20],5.47% (active)
COc1ccc2[nH]c(=O)cc(-n3ncc(C(=O)/C=C/c4cc(OC)c(OC)c(OC)c4)c3C)c2c1,growth,[20],-33.4% (active)
COc1ccc(NC(=O)[C@H](C)N)cc1C(=O)Nc1cccc(C2CC(=O)c3c(cc(OC)c(OC)c3OC)O2)c1 (some centres undefined),growth,[20],69.8%
O=C1NC(=S)/C(=C/c2cn(-c3ccccc3)nc2-c2ccccc2)S1,growth,[20],21%
O=C(Cn1nc(-c2ccccc2)ccc1=O)NNC(=S)NC1CCCCC1,growth,[20],94.8%
N/C(=N\c1nc2ccccc2s1)NC(=O)Nc1c(Cl)cccc1Cl,growth,[20],17.9%
